proKLK7 act = proKLK7 zymogen activators, primary screen, biochemical, fluorescence intensity; Kallikrein-7 (Homo sapiens), P49862; purified proKLK7, EDANS-DABCYL substrate fluorescence; 100% is mature enzyme control, 0% vehicle; activation, % at 7 µM; actives 0.9% (n = 370,000); AID 652039, 2013;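 active = activation above the mean of all tested compounds plus 3 SD, computed per campaign excluding outliers beyond control limits, cut at about 13% in these data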
Target sequence (P49862 whole entry, looked up): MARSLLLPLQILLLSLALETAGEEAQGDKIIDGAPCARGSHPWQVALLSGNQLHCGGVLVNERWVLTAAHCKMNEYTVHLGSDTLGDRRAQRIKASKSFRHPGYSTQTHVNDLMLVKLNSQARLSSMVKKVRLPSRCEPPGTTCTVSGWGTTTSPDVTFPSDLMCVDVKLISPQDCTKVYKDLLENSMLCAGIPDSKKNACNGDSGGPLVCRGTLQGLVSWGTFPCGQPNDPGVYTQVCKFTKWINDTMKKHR
Neddyl block = inhibitors of cullin neddylation, primary screen, biochemical, TR-FRET, uHTS, NAE and Ubc12 | calls only at 25 µM | actives 0.58% (n = 360,000) | AID 651699, 2012; in the data active = inhibition above about 36%
LEDGF integ inh = blockers of LEDGF/p75-dependent integrase strand transfer – biochemical, TR-FRET, high throughput, primary screen | AID 743269, 2014 | TR-FRET IN-LEDGF/p75 DNA integration, Eu/Cy5 | HIV-1 integrase (with human LEDGF/p75) | actives 0.64% (n = 370,000) | inhibition, % at 3.7 µM;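 active = inhibition above the screen-wide mean plus 3 SD, cut at about 13% in these data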;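 also: signal is the Cy5 over europium emission ratio at 671 and 618 nm; 0% = plate median of compound wells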
UHRF1 binding = UHRF1 methylated DNA binding inhibitors, primary screen, counter-screen for MBD2 inhibitor project, biochemical, TR-FRET, human UHRF1, single concentration. E3 ubiquitin-protein ligase UHRF1 (Homo sapiens), Q96T88. UHRF1 binding to methylated oligo. inhibition, % at 4.4 µM. actives 0.75% (n = 370,000). AID 687016, 2013; in the data active = inhibition above about 21%;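 also: UHRF1 SRA domain binding a hemimethylated CpG hairpin DNA probe; 0% = median of test compound wells and 100% = reference inhibitor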
MBD2 DNA inh = inhibitors of MBD2 binding to methylated DNA, primary screen, biochemical, TR-FRET, DNA-binding domain, human; actives 0.31% (n = 370,000); Methyl-CpG-binding domain protein 2 (Homo sapiens), Q9UBB5; inhibition, % at 4.4 µM; MBD2 binding to methylated oligonucleotide; in the data active = inhibition above about 13%
Rin1 Abl inh = inhibitors of Rin1-Abl protein binding, primary screen, biochemical, TR-FRET. Tyrosine-protein kinase ABL1 (Homo sapiens) + Ras and Rab interactor 1 (Homo sapiens), …. inhibition, % at 7.35 µM. actives 0.4% (n = 360,000). AID 588664, 2011; in the data active = inhibition above about 5%, passing the limit was not always enough
Neddyl conf = blockade of NEDD8 conjugation to cullin – biochemical, TR-FRET, single concentration, confirmation | shares compounds with Neddyl block | TR-FRET cullin neddylation biochemical assay | calls only at 25 µM | actives 13% (n = 1,800) | AID 652217, 2013; in the data active = inhibition above about 40%;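 also: neddylation substrate is the cullin 1 ring ligase complex with SKP2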
The depositor's hits bear a star; i = inactive; x = no result shown; + = active, no number. Sampled rows, rich in hits. Any-hit rate of the full collection: about 3.1%.

SMILES	proKLK7 act	Neddyl block	LEDGF integ inh	UHRF1 binding	MBD2 DNA inh	Rin1 Abl inh	Neddyl conf
c1ccc(-c2cc(N3CCOCC3)nc3ccccc23)cc1	-5	+	-1	2	3	-2	i
CCN(CC)CCNC(=O)c1nn(-c2ccc(C)cc2)c(=O)c2c1c1ccccc1n2C	2	+	-2	5	1	0	i
CCCCN(CCCC)C1=Nc2ccccc2N/C1=C(/C#N)C(=O)OCC	2	+	1	-2	-3	-1	i
COC(=O)c1ccc2[nH]c3c(c2c1)CC(C)CC3 (stereo not drawn)	7	+	0	-3	2	-1	+
O=C(CSc1nnc(CNC(=O)c2cccc(C(F)(F)F)c2)o1)NCC1CCCO1 (stereo not drawn)	0	i	2	-1	5	1	x
COc1cccc(C(c2c(NC(=O)c3ccccc3)sc(C)c2C)N2CCN(C)CC2)c1 (stereo not drawn)	2	+	4	-1	0	-6	i
CC(=O)N(C)C1=C(N2CCOCC2)C(=O)c2ccccc2C1=O	x	i	x	x	x	-11	x
COCc1c(C(=O)N/N=C(/C)c2cccs2)nnn1-c1nonc1N	0	+	-4	-1	-1	1	i
O=C(N/N=C/c1ccc([N+](=O)[O-])o1)c1ccncc1	1	+	-4	-2	-5	-4	i
S=C(N/N=C/c1ccc2ncccc2c1)Nc1ccccc1	0	i	0	32*	-1	-1	x
CCCc1ccc(S(=O)(=O)N2CCN(Cc3ccco3)CC2)cc1	0	i	0	-2	2	-1	x
CCOC(=O)C1CCCN(C(=O)Nc2c(-c3ccccc3)noc2C)C1 (stereo not drawn)	0	i	-1	32*	4	-3	x
O=C(CCc1ccc(O)cc1)c1c(O)cc(O)cc1O	0	i	5	0	3	2	x
COCCCn1c(=O)c2sccc2n2c(CCCC(=O)NCc3ccc(F)cc3)nnc12	0	+	-1	0	-2	5	i
CC1(C)Cc2c(c(-c3ccco3)nc3sc4c(NCCCO)ncnc4c23)CO1	-19	x	4	1	1	-4	x
COCCC1CCCCN1C(=O)c1cc(COc2cccc(C(C)=O)c2)on1 (stereo not drawn)	-1	i	0	6	4	0	x
O=C(CCCN=C1NS(=O)(=O)c2ccccc21)OCC(=O)c1ccccc1	0	i	-1	-3	1	-2	x
Cc1cccc(N2CCN(C(=O)C3CCN(S(=O)(=O)c4cccc5nsnc45)CC3)CC2C)c1 (stereo not drawn)	1	i	-2	-1	5	-2	x
COC(=O)c1ccc(-c2ccc(/C=N/NC(=O)Cc3nnc(N)s3)o2)cc1	-5	+	-5	32*	-1	-7	i
Cc1ccc2oc(=O)n(CCOc3ccccc3)c2c1	-1	i	2	1	5	0	x
COc1ccc(C(c2c(NC(=O)c3ccccc3)sc(C)c2C)N2CCN(CCO)CC2)cc1 (stereo not drawn)	0	i	-2	1	0	1	x
CC(C)(C)OC(=O)C[C@H]1C/C=C\C[C@@H](CC(=O)NCCO)C(=O)NCCOC1=O	-1	i	3	-5	-8	1	x
COc1cccc(/C=C/C(=O)NCc2cn3cc(Cl)ccc3n2)c1OC	-1	+	-4	-2	3	0	i
Cc1ccc(N(CC(O)CN2C(=O)NC(C)(C)C2=O)S(=O)(=O)c2ccc([N+](=O)[O-])cc2)cc1 (stereo not drawn)	0	i	1	6	-3	4	x
CCCC(C(=O)NC(C)(C)C)N(CC1CCCO1)C(=O)c1snc(C(N)=O)c1N (stereo not drawn)	2	i	1	-1	-6	-3	x
SMILES	proKLK7 act	Neddyl block	LEDGF integ inh	UHRF1 binding	MBD2 DNA inh	Rin1 Abl inh	Neddyl conf
COc1cccc(CNC(=O)C2=C(C)C(=O)OC23CCC(C)CC3)c1 (stereo not drawn)	0	i	-2	1	-3	4	x
O=C(N/N=C/c1ccc(O)c(O)c1O)/C(=C/c1ccc([N+](=O)[O-])cc1)NC(=O)c1ccccc1	0	i	-2	-9	-8	15*	x
COc1ccc(S(=O)(=O)Nc2ccc3c(c2)C(=O)N([C@H](C)CO)C[C@H](C)[C@@H](CN(C)S(=O)(=O)c2c(C)noc2C)O3)cc1	0	i	-1	-2	-2	0	x
CCNC(=O)COC(=O)c1ccc(-c2nc3ccccc3s2)s1	-1	+	1	1	1	3	i
O=C(CSc1cccc2cccnc12)Nc1cc(C(=O)O)cc(C(=O)O)c1	0	+	0	-14	2	0	+
CCOc1ccccc1N(CC(=O)N(C)Cc1ccccc1)S(=O)(=O)c1ccccc1	0	i	4	23*	7	2	x
CCN(CC)CCCNc1nc(C)cc(COC)c1C#N	3	+	2	1	2	-2	i
Cc1cnc(C(=O)Nc2c(-c3ccccc3)[nH][nH]c2=O)cn1	-1	i	-1	-4	-1	x	x
O=C(c1cccc(Cl)c1)C1CCCN(C(=O)c2ccoc2)C1 (stereo not drawn)	0	i	0	0	1	1	x
Cc1cc(C)cc(N=Cc2c(O)c3ccccc3oc2=O)c1	0	x	-3	15	9	-1	x
CCCc1nc2ccc(C)cn2c1Cc1ccccc1C(F)(F)F	1	i	0	24*	10	-2	x
COc1ccc(Cl)cc1Nc1nc(N)c2ccccc2n1	0	+	-2	3	2	0	+
CC(=O)c1ccc(-c2ccc(C(=O)Nc3nc(-c4ccccn4)cs3)o2)cc1	-3	+	-1	-3	0	-1	x
CC12CCC(=O)C=C1C(F)CC1C2C(O)CC2(C)C1CCC2(O)C(=O)CO (stereo not drawn)	0	i	-1	2	-2	-1	x
COc1ccc2oc(C(=O)OCC(=O)NC3CCCCC3)c(C)c2c1	-3	+	-8	2	1	2	i
